Here are results for eight molecules from PubChem BioAssay (NCATS).

Where “and” joins values, the source holds several entries; their conditions need not be identical. Identical values can stand only once. Inconclusive results are not listed. Calls of active or inactive are those of the source. Unless noted, calls come from the whole dose curve; as a rule, active = well fitted curve in the direction sought with a large enough effect; inconclusive = small, poorly fitted or top-dose-only effect, or another doubt; inactive = no such curve, though single readings can be large; an effect the other way counts as inactive or inconclusive.

A short description of assay [1]: Cell Viability - MRC5 (AID 434; calls by dose curve;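 note: potency is the fitted concentration of half-maximal effect; potency reflects cytotoxicity seen as loss of intracellular ATP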). To be noted: MRC5 lung fibroblast viability, qHTS. An outline of the steps:
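MRC5 normal human lung fibroblasts (1500/well) were treated with compounds for 40 hr at 37 °C in complete medium, and viable cells were measured as intracellular ATP by CellTiter-Glo luminescence. AC50 came from Hill fits, normalized to DMSO and 100 uM tamoxifen.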
(In general: In qHTS, concentration-response curves come from the screen itself.)

Assay [2] is described as follows: Cell Viability - SK-N-SH (AID 435; calls by dose curve;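 note: potency is the fitted concentration of half-maximal effect; compound exposure lasted 40 h at 37 °C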). To be noted: SK-N-SH neuroblastoma cell viability qHTS. An outline of the steps:
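SK-N-SH human neuroblastoma cells (1500/well) were exposed to compounds in complete medium for 40 h at 37 °C, and intracellular ATP was then measured by CellTiter-Glo luminescence. AC50 was taken from Hill fits, normalized to DMSO and 100 uM tamoxifen.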

The nature of assay [3]: Cellular Toxicity (caspase-3) Jurkat (AID 655).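 Note: cells exposed to compound for 16 h at 37 °C before reading.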 To be noted: Jurkat caspase-3 activation, luminescence; caspase-3 activation: at 92.2 µM (top of the series), DMSO = 0%, tamoxifen = 100%. An outline of the steps:
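Jurkat cells (5000/well) in complete medium were treated with compounds for 16 hr at 37 °C, then Caspase-Glo 3/7 luminescence was read after 20 min at room temperature. Data normalized to DMSO (basal) and 100 uM tamoxifen (100%); AC50 from Hill fit.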

Assay [4] in a line: Cellular Toxicity (caspase-3) H-4-II-E (AID 663).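 Note: cells exposed to compound for 16 hr before readout.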 The following applies: H-4-II-E rat hepatoma; Potency: caspase-3 activation; series mostly up to 92.2 µM. The essentials: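 Luminescence from caspase-cleaved aminoluciferin substrate, read 20 min after reagent addition, reports caspase 3/7 activation in rat H-4-II-E cells after 16 hr compound exposure. Normalized to DMSO (basal) and 100 uM tamoxifen (100%); AC50 from Hill fits.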

The target in assay [5] is Cytochrome P450 3A4 (Homo sapiens) (UniProt P08684). As to the kind of experiment: qHTS Assay for Inhibitors and Substrates of Cytochrome P450 3A4 (AID 884). Note: nearly all actives have a fitted effect of over 50% in size. Note: potency is the fitted concentration of half-maximal effect. The following applies: recombinant CYP3A4, Luciferin-PPXE luminescence; series mostly up to 57.1 µM. An outline of the steps: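 20 nM human CYP3A4 with 25 uM Luciferin-PPXE (at KM) in 200 mM KPO4, preincubated 10 min with compound; NADPH regeneration started a 60 min RT reaction. Luciferin detected by luminescence, normalized to 57 uM ketoconazole as full inhibition.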
Sequence of Cytochrome P450 3A4 (Homo sapiens) (P08684 whole entry, looked up): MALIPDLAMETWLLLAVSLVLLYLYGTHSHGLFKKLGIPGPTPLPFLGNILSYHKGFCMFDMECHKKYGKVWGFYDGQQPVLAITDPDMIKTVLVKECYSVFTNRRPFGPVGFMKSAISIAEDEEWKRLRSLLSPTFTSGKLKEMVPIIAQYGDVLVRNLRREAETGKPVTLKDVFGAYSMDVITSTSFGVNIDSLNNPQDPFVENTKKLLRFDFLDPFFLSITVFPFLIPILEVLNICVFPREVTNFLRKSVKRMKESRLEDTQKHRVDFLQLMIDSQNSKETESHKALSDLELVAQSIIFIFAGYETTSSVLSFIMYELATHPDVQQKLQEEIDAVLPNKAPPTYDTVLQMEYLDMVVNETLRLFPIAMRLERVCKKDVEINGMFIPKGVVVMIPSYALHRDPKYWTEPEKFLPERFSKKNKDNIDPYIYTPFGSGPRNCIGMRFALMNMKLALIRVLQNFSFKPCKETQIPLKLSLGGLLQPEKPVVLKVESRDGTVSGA

Assay [6] is described as follows: MultiTox-Fluor Cytotoxicity Assay - LYMP1-001 - Live Cells (AID 947).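 Note: 0% = DMSO only and full inhibition = tetraoctylammonium bromide control.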 The following applies: LYMP1-001 lymphoblastoid cells, live-cell protease fluorescence viability; series mostly up to 92.2 µM.
The nature of assay [7]: Cell Viability - LYMP1-002 - Assay at 16 hr (AID 948).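 Note: 0% = DMSO alone and full effect = 92 µM tetraoctylammonium bromide.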 To be noted: LYMP1-002 lymphoblastoid cell viability; series mostly up to 92.2 µM. The essentials:
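Human lymphoblastoid cells (LYMP1-002), 2500/well, were preincubated 5 hr at 37 C, then exposed to compounds for 16 hr at 37 C in complete medium. Cellular ATP was read by CellTiter-Glo luminescence after 30 min at room temperature; AC50 from Hill fits.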

Assay [8] is described as follows: Cell Viability - LYMP2-004 (AID 966).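 Note: plate controls were DMSO only for no effect and tetraoctylammonium bromide control for full effect; nearly all actives have a fitted effect of over 65% in size.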 The following applies: LYMP2-004 lymphoblastoid cell viability, qHTS; series mostly up to 92.2 µM. An outline of the steps: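 Cells seeded 2500/well, rested 5 hr at 37 C, dosed across a concentration series, incubated 24 hr at 37 C, then CellTiter-Glo added for 30 min at room temperature and luminescence read. Hill fitting gave AC50.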

Assay [9] in a line: Cell Viability - LYMP2-015 (AID 971).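 Note: 0% = DMSO only and full effect = 92 µM tetraoctylammonium bromide; nearly all actives have a fitted effect of over 55% in size.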 The following applies: LYMP2-015 lymphoblastoid cell viability; series mostly up to 92.2 µM. The essentials:
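Luminescent ATP read-out (CellTiter-Glo) served as the viability measure after lymphoblastoid cells were exposed to compounds for 24 hours at 37 C. Concentration-response data were fitted with the Hill equation to give AC50.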

Assay [10] can be described thus: Cell Viability - LYMP2-019 (AID 973).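 Note: 0% = DMSO alone and full effect = 92 µM tetraoctylammonium bromide; nearly all actives have a fitted effect of over 55% in size.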 To be noted: LYMP2-019 lymphoblastoid cell line viability; series mostly up to 92.2 µM. The essentials: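 Luminescent ATP read-out (CellTiter-Glo, 30 min room temperature) served as the viability measure after 24 hr treatment of lymphoblastoid cells at 37 C. Concentration-response data were fitted to the Hill equation for AC50.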

Assay [11] can be described thus: Cell Viability - LYMP2-007 (AID 979).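 Note: cells exposed to compound for 24 h before reading; nearly all actives have a fitted effect of over 60% in size.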 Note: potency is the fitted concentration of half-maximal effect. To be noted: LYMP2-007 lymphoblastoid cell viability; series mostly up to 92.2 µM. An outline of the steps: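 Luminescent ATP signal (CellTiter-Glo) serves as the viability read-out after 24 hr compound treatment of lymphoblastoid cells in complete medium at 37 C. Concentration-response data were fitted to the Hill equation to give AC50 values.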

Assay [12] is described as follows: Cell Viability - LYMP2-008 (AID 980). Note: % is set by controls: 0 for no effect and ±100 for the full control effect; nearly all actives have a fitted effect of over 60% in size. The following applies: LYMP2-008 lymphoblastoid cell viability, qHTS; series mostly up to 92.2 µM. The essentials:
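qHTS, human lymphoblastoid line, 2500 cells/well; 5 hr preincubation, 24 hr compound, 37 C. CellTiter-Glo ATP luminescence. AC50 via Hill equation. Tetraoctylammonium bromide positive control.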

Assay [13] in a line: Cell Viability - LYMP2-014 (AID 983).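 Note: plate controls were DMSO only for no effect and 92 µM tetraoctylammonium bromide for full effect; nearly all actives have a fitted effect of over 50% in size.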 To be noted: LYMP2-014 lymphoblastoid cells, viability qHTS; series mostly up to 92.2 µM. The essentials:
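Luminescent ATP signal (CellTiter-Glo, 30 min at room temperature) serves as the viability read-out after 24 hr compound exposure at 37 C. Cells were seeded at 2500 per well and settled 5 hr beforehand.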

Assay [14] can be described thus: Cell Viability - LYMP2-018 (AID 985).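 Note: plate controls were DMSO only for no effect and tetraoctylammonium bromide at 92 µM for full effect; nearly all actives have a fitted effect of over 50% in size.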 The following applies: LYMP2-018 lymphoblastoid cells, viability (qHTS); series mostly up to 92.2 µM. The essentials:
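Luminescent ATP signal (CellTiter-Glo, read after 30 min at room temperature) reports viable cells after 24 hr compound treatment at 37 C. Concentration-response data were fitted to the standard Hill equation for AC50.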

Assay [15] can be described thus: Cell Viability - LYMP2-020 (AID 986).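 Note: plate controls were DMSO only for no effect and tetraoctylammonium bromide at 92 µM for full effect; nearly all actives have a fitted effect of over 55% in size.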 To be noted: series mostly up to 92.2 µM. An outline of the steps:
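Luminescent ATP signal (CellTiter-Glo, 30 min at room temperature) is the read-out after 24 h compound treatment of lymphoblastoid cells at 37 C. AC50 values come from Hill-equation fits across concentrations.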

A short description of assay [16]: Cell Viability - LYMP2-022 (AID 987).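 Note: 0% = DMSO alone and full effect = tetraoctylammonium bromide at 92 µM; nearly all actives have a fitted effect of over 55% in size.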 The following applies: LYMP2-022 lymphoblastoid cell viability; series mostly up to 92.2 µM. An outline of the steps: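 qHTS: human lymphoblastoid cells 2500/well; 5 hr 37 C; cpd added; 24 hr 37 C; CellTiter-Glo, 30 min RT; luminescence. AC50 via Hill fit; tetraoctylammonium bromide positive ctrl.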
A short description of assay [17]: Cell Viability - LYMP2-026 (AID 989). Note: % is set by controls: 0 for no effect and ±100 for the full control effect; nearly all actives have a fitted effect of over 50% in size. To be noted: LYMP2-026 lymphoblastoid cell viability, qHTS; series mostly up to 92.2 µM. An outline of the steps:
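Luminescent ATP signal (CellTiter-Glo, 30 min room temperature) measures viable lymphoblastoid cells after 24 hr compound treatment at 37 C. Decreased ATP reflects acute toxicity; AC50 values come from Hill-equation modeling.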

A short description of assay [18]: qHTS assay for small molecule antagonists of retinoid X receptor alpha signaling (AID 588546).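 Note: cells stimulated with 9-cis-retinoic acid as agonist; % is set by controls: 0 for no effect and ±100 for the full control effect.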 To be noted: HEK293T RXRa-UAS-bla, beta-lactamase ratio, antagonist mode; measured here: W530 green channel, cytotoxicity proxy. An outline of the steps: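 Beta-lactamase reporter inhibition, read as CCF4 fluorescence ratio (ex 405, em 460/530 nm) after 2 h at RT. HEK293T UAS-bla cells, 2500/well, were stimulated with 9-cis-RA at 500 or 100 nM final alongside test compound for 18 h at 37 C.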

In assay [19] the target is Voltage-gated inwardly rectifying potassium channel KCNH2 (Homo sapiens) (UniProt Q12809). As to the kind of experiment: qHTS Assay for Small Molecule Inhibitors of the Human hERG Channel Activity (AID 588834). The following applies: U2OS BacMam hERG, FluxOR thallium flux fluorescence; series mostly up to 92.2 µM. The essentials:
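U2OS cells transduced with hERG via BacMam (MOI ~100), plated 2000/well, loaded with FluxOR thallium dye, compound ~10 min, then stimulation buffer; fluorescence decrease read kinetically; AC50 from Hill fits.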

Assay [20] can be described thus: Cellular Toxicity (caspase-3) HUV-EC-C (AID 656). To be noted: HUV-EC-C cells, caspase-3 activation (apoptosis), vehicle = 0, 100 µM tamoxifen = 100%; series mostly up to 92.2 µM. An outline of the steps:
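HUV-EC-C endothelial cells, 1000/well, were pre-incubated 5 hr at 37°C, then exposed to compounds for 16 hr at 37°C. Caspase-Glo 3/7 luminescence was read after 20 min at room temperature. AC50 came from Hill fits, normalized to DMSO and 100 uM tamoxifen.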

Sequence of Voltage-gated inwardly rectifying potassium channel KCNH2 (Homo sapiens) (Q12809 whole entry, looked up): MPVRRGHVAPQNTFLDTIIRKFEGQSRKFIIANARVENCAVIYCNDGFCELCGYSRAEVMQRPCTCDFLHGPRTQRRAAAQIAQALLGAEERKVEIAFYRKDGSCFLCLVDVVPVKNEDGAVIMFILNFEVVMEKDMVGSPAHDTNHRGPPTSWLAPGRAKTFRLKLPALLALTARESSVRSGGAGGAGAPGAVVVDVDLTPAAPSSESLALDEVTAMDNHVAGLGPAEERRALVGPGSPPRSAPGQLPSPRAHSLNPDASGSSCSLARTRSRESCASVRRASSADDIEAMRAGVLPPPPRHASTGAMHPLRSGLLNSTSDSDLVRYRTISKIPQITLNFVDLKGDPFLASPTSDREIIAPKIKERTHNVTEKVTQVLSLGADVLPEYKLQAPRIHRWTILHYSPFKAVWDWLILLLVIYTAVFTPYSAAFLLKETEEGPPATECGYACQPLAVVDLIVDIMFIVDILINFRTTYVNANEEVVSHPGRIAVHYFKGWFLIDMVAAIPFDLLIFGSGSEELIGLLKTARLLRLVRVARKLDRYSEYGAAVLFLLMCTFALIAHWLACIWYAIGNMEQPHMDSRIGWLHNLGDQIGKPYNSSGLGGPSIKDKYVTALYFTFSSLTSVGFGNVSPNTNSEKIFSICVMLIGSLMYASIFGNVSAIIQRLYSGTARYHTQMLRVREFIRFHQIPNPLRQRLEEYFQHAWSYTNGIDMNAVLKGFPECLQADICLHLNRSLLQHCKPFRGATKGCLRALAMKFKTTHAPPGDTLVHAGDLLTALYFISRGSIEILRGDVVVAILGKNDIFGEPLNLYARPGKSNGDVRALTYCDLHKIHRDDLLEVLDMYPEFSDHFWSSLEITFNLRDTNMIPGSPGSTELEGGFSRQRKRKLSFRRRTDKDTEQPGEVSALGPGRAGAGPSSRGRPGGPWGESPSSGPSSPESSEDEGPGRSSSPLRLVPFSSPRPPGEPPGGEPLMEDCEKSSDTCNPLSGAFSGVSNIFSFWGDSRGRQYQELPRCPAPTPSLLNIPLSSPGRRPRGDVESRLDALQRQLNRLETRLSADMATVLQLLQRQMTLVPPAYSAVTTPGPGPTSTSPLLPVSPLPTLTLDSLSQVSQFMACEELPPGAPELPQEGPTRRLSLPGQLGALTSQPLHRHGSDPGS

In the case of `O=C(O)CCl`, the Potency in assay [1] and in assay [2] was > 92 µM (inactive) in each case. The caspase-3 activation in assay [3] is -0.292% (inactive). The Potency result in assay [4], in assay [5], in assay [8], in assay [9], in [10] and in assay [11] was “inactive” in each case. Also, the Potency entry in [12], in [13], in [14], in [15], in assay [16] and in assay [17] was “inactive” each time. In addition, the Potency entry in [19] was “inactive”. In addition, the molecule was called inactive in assay [6] and in assay [7]. In addition, the max response in [18] is 1.14%.

On to `Cc1cc(C)cc(OP(=O)(Oc2cc(C)cc(C)c2)Oc2cc(C)cc(C)c2)c1`, for which the Potency in assay [1] is > 92 µM (inactive); in [2], > 92 µM (inactive); in assay [5], 2.51 µM (active). For the same molecule, the caspase-3 activation in [3] was 0.111% (inactive). The call in [20], in [6] and in assay [7] was inactive. Besides, the Potency result in [4], in [8], in assay [9], in assay [10], in assay [11] and in [12] was “inactive” in each case. The Potency result in assay [13], in assay [14], in assay [15], in assay [16] and in [17] was “inactive” each time. In assay [18], the max response was found to be 17.8%.

As for `O=C(O)C(Br)CBr` (centres undefined), the Potency in assay [1] and in assay [2] was > 92 µM (inactive) throughout. Also, in [3], the caspase-3 activation is 1.63% (inactive). Moreover, the result in [20], in assay [6] and in assay [7] was inactive. Further, the Potency entry in [4], in [5], in assay [9], in assay [10], in assay [12] and in assay [13] was “inactive” each time. The Potency entry in assay [14], in [15], in assay [16], in assay [17] and in [19] was “inactive” each time.

In the case of `Brc1ccc(Oc2ccc(Br)cc2Br)c(Br)c1`, the Potency in assay [1] and in [2] was > 92 µM (inactive) each time. Besides, the Potency entry in [4], in assay [5], in [8], in assay [9], in [10] and in [11] was “inactive” in each case. For the same molecule, the Potency result in assay [12], in assay [13], in [14], in assay [15], in [16] and in assay [17] was “inactive” in each case. In addition, the result in assay [6] and in [7] was inactive.

Turning to `CC(=O)CCC(C)=O`, the Potency in assay [1] and in assay [2] was > 92 µM (inactive) each time. Besides, the caspase-3 activation in assay [3] is 0.378% (inactive). For the same molecule, the result in assay [20], in assay [6] and in assay [7] was inactive. The Potency entry in assay [4], in [5], in assay [8], in assay [9], in assay [10] and in assay [11] was “inactive” each time. The Potency entry in [12], in assay [13], in [14], in assay [15], in assay [16] and in assay [17] was “inactive” in each case. Also, the Potency entry in assay [19] is “inactive”. For the same molecule, the max response in [18] was -1.17%.

Turning to `Cc1ccc2c(c1N)C(=O)c1ccccc1C2=O`, the Potency in [1] is > 92 µM (inactive); in assay [2], > 92 µM (inactive); in assay [5], 5.01 µM (active). Further, in assay [3], the caspase-3 activation is -9.07% (inactive). In addition, the result in assay [20] and in assay [6] was inactive. For the same molecule, the Potency entry in assay [4], in assay [8], in [9], in assay [10], in [11] and in assay [12] was “inactive” in each case. In addition, the Potency result in [13], in assay [14], in assay [15], in assay [16] and in assay [17] was “inactive” throughout. Also, the max response in assay [18] was -0.33% and -4.6%.

For `N#CC(Br)Br`, the Potency in assay [1] is > 92 µM (inactive); in assay [2], > 92 µM (inactive); in assay [11] it was 39.8 µM (active). Besides, the call in [20], in assay [6] and in [7] was inactive. Also, the Potency entry in assay [4], in assay [5], in assay [8], in assay [17] and in [19] was “inactive” each time. The max response in assay [18] was -2.67%.

As to `CC(C)(COCC1CO1)COCC1CO1` (centres undefined), the Potency in [1] was > 92 µM (inactive). In assay [3], the caspase-3 activation is 14.4% (inactive). In addition, the Potency entry in assay [4], in [5], in assay [8], in assay [9], in assay [10] and in assay [11] was “inactive” throughout. In addition, the Potency entry in assay [12], in assay [13], in assay [14], in assay [15], in assay [16] and in assay [17] was “inactive” throughout. Also, the Potency entry in assay [19] was “inactive”. In addition, the call in [6] and in assay [7] was inactive. Besides, in [18], the max response amounted to 21.1%.
